# Source: the supplement of paper PMC3334620
# The full ranking holds about 33,000 sequences; the median of “E-score (-0.5 to 0.5)” is about -0.0034, and the highest 2% start at about 0.25. The sample as a whole holds a higher share of the highest values than the screen did.
# Target: T1, Yap3 (UniProt P38749)
# T1 sequence: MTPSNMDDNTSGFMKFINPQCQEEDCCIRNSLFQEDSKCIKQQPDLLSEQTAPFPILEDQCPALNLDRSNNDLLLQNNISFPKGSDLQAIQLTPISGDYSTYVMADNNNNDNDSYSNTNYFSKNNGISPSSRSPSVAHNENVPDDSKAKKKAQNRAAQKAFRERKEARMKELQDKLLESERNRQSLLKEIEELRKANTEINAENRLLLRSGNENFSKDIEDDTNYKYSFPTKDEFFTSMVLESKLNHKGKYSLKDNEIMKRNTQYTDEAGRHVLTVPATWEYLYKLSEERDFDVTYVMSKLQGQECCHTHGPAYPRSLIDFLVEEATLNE
# Test: PBM E-score (8-mer binding enrichment) (E-score (-0.5 to 0.5)); higher = stronger / more preferred TF binding
# Conditions: protein concentration: 100 nM; construct: GST-full length
# Outline: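 Yeast transcription factors carrying a GST tag, as full-length proteins or DNA-binding domains, were produced by PURExpress in vitro transcription/translation. About 100-200 nM protein was applied to universal all-10-mer Agilent arrays, double-stranded by primer extension on fresh or once-stripped slides. Bound protein was detected with fluorescent anti-GST, and scans were normalised with masliner. The Universal PBM Analysis Suite gave each ungapped eight-base word, pooled with its reverse complement, an E-score, a modified Wilcoxon-Mann-Whitney statistic.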
row,Sequence,PBM E-score
1,ATACAGGG,0.14
2,GTTATTAA,0.262
3,CAAGACAA,0.0625
4,AGTGCCTC,-0.229
5,TATTACCA,0.196
6,AACGCGCA,0.103
7,GCGCTCAA,-0.131
8,ACTTGTCC,0.0688
9,CATATATG,0.126
10,TCGTAGAA,-0.0144
11,ACGGAGAT,-0.0531
12,GTATAAAC,0.206
13,TATTATAA,0.281
14,CTTACTAC,0.211
15,ATAATCAA,0.139
16,CTGACTTA,0.16
17,AGTAATGA,0.208
18,ACTTTGTA,0.0238
19,ATCTATAA,0.0384
20,AACTGGAC,0.0415
21,CGAACAAA,0.303
22,CACGAACA,0.192
23,CGGTTACC,-0.159
24,AAGTCGAA,-0.0326
25,CACAGTAA,0.265

row,Sequence,PBM E-score
1,ACCCTTTA,0.101
2,CGGAAATA,0.289
3,AATAGTAG,0.206
4,ACAATTTA,0.193
5,AGTTGTGC,0.0195
6,GCAGTGAA,0.225
7,GAAGCTAA,-0.136
8,CTAGTTAA,0.26
9,GTATAATA,0.287
10,ACACATAG,-0.0796
11,GATTTCAA,0.0767
12,ATAAGAAC,0.289
13,ACTTGCTA,-0.0697
14,AACAACAC,0.303
15,GACTCATC,-0.108
16,CCCTGGCC,-0.333
17,CACTGGAC,-0.0821
18,ACAGACAG,0.0669
19,CAAAAACG,0.136
20,ATACAGAT,0.11
21,AGTAAGCA,0.00993
22,AGAATATA,0.14
23,AATTGTTC,0.257
24,ACACCAGG,-0.237
25,AATAATAG,0.2

row,Sequence,PBM E-score
1,GGCGGGGA,0.233
2,ACGCTTAT,-0.04
3,AAACCCTT,0.0938
4,CAATTATG,0.214
5,ATACGTAA,0.266
6,TAAATAAA,0.282
7,CGATCGGC,0.00629
8,TAATGATA,0.239
9,AATACGTA,0.296
10,AGGAAGAT,0.13
11,CACCACAC,0.096
12,GCCAATCA,-0.169
13,ACCAAAAT,0.0693
14,AGTATTAC,0.26
15,AAGAATCC,-0.111
16,AATAAGAA,0.269
17,AATACAAA,0.259
18,AGTTAGTA,0.195
19,ATCCAAAG,0.165
20,CGTTCTGA,-0.106
21,AATATGAG,0.0655
22,AGGACACA,0.0983
23,ATGTGGAC,-0.0215
24,CAAACTCC,-0.0365
25,CTCTATAA,0.0647

row,Sequence,PBM E-score
1,AGCAATTC,0.134
2,CGTTTCCA,0.105
3,ATATGATG,0.171
4,GTATTACA,0.291
5,TGTATTAA,0.126
6,ACAATAAA,0.106
7,CAAATTAG,0.122
8,CGTAATGC,0.203
9,GGGTAAAA,0.258
10,GTTTGAGA,-0.0917
11,ACTTTACA,0.052
12,TTGTACAA,0.185
13,ATTCTTCA,0.0724
14,CTTAGTCC,-0.0515
15,GCGTCTCC,-0.0737
16,CAAATGGA,-0.0854
17,AGTAATAG,0.207
18,TGTATAAA,0.211
19,GTTTTAAA,0.235
20,AGAAGATC,-0.0464
21,AAAGTACC,0.176
22,AATGATTC,0.115
23,TACTAACA,0.294
24,GAAATAAA,0.14
25,ATATATTA,0.32

row,Sequence,PBM E-score
1,CAAACTGC,0.0735
2,ATTACGTC,0.33
3,CAACATTG,0.115
4,ATTATTCC,0.248
5,GCCAGTCC,-0.343
6,CTGGTCTA,-0.0194
7,TCGCGCCA,-0.0451
8,GTGTGATA,0.203
9,TAGGTAGA,0.076
10,CCGTGGAA,-0.00863
11,AAGGGTGA,-0.0745
12,AAAGGCAG,-0.0629
13,GCGCGTAA,0.23
14,GCAAATTA,0.262
15,ATGAGTAA,0.284
16,ATTACAGC,-0.046
17,GAAATGAA,0.289
18,CAATTTCC,0.0859
19,AATAAAGA,0.156
20,AGCACGTG,0.127
21,AATTACGC,0.208
22,GGAACAAC,0.157
23,AAAACTAT,0.182
24,AAAAGTTA,0.195
25,TAGGTCAA,0.0932

row,Sequence,PBM E-score
1,AGCCCTAG,-0.106
2,ATTATTTC,0.302
3,AGCTTGGC,-0.207
4,GAAACTAA,0.00343
5,GAAATCAA,0.0981
6,TTACAAAA,0.256
7,TTTACAAA,0.262
8,GGATTGCC,-0.116
9,CTGCCCTA,-0.132
10,GAATAAGA,0.109
11,GATTACGC,0.108
12,TATAATAA,0.287
13,CTATCAAG,0.067
14,ATTTGTTC,0.321
15,AATGAGTA,0.33
16,GGATCCAC,-0.0381
17,ATTGGGGC,-0.0386
18,GGTACTGA,-0.124
19,ATCACTCG,0.0758
20,CAACAGAA,-0.0742
21,CTCTGCAC,-0.173
22,AATTTACT,0.271
23,AACGAACA,0.259
24,CTAATACA,0.25
25,GCATTACA,0.1

row,Sequence,PBM E-score
1,ACGAGGCT,0.117
2,TTACATAA,0.416
3,CTTTATAC,0.114
4,GTGAACAC,-0.156
5,CTGTGAAA,0.264
6,AATAATGC,0.216
7,TGCTAGAA,-0.0446
8,AGTATAAG,0.193
9,AATATGGA,0.123
10,CTGTAACA,-0.0647
11,GGCACTAA,0.107
12,AGTTAGTC,0.0694
13,AGATATAA,0.211
14,GTCGCACA,-0.0581
15,ACGCGAGT,0.087
16,ACAATTCT,0.0509
17,AATTAATC,0.0963
18,AAAATTAC,0.273
19,CATATAGC,0.233
20,CTTATTCA,0.106
21,GTCGCGAC,0.324
22,CACCAGAG,-0.215
23,GGGTAGCA,-0.108
24,ATTGAATA,0.256
